Test results reported in PubChem BioAssay (Tox21).
Inconclusive results are not listed. Activity calls are given as the source filed them. Unless noted, calls follow the shape of the dose curve; as a rule, active = well fitted curve in the direction sought with a large enough effect in the repeat runs; inconclusive = weak or mixed curves; inactive = no such curve, though single readings can be large; an effect the other way counts as inactive or inconclusive.

Legend:
[1] = qHTS assay to identify small molecule agonists of the peroxisome proliferator-activated receptor delta (PPARd) signaling pathway - cell viability counter screen (AID 743211); also: nearly all actives have a fitted effect of over 55% in size; also: potency is read from the fitted curve at half-maximal effect
Method in brief: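 Tox21 library compounds, delivered in DMSO, were incubated 17 h with PPARd-bla HEK293H cells; cytotoxicity was taken from CellTiter-Glo luminescence read 30 min after reagent addition.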

[2] = qHTS assay to identify small molecule antagonists of the peroxisome proliferator-activated receptor delta (PPARd) signaling pathway - cell viability counter screen (AID 743213); also: nearly all actives have a fitted effect of over 50% in size
Method in brief: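 HEK293H cells with the PPARd UAS-bla reporter, co-treated 17 h at 37 C with compounds and L165041 (300 nM final), were lysed with CellTiter-Glo. Luminescence indicated viable cell content.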

[3] = biological target: Bile acid receptor (Homo sapiens) (UniProt Q96RI1); assay: qHTS assay to identify small molecule antagonists of the farnesoid-X-receptor (FXR) signaling pathway (AID 743217; active = well fitted inhibition curve with a large enough effect in the signal ratio in the repeat runs, not every such curve was filed as active; the % refers to the signal ratio)
Sequence of Bile acid receptor (Homo sapiens) (Q96RI1 whole entry, looked up): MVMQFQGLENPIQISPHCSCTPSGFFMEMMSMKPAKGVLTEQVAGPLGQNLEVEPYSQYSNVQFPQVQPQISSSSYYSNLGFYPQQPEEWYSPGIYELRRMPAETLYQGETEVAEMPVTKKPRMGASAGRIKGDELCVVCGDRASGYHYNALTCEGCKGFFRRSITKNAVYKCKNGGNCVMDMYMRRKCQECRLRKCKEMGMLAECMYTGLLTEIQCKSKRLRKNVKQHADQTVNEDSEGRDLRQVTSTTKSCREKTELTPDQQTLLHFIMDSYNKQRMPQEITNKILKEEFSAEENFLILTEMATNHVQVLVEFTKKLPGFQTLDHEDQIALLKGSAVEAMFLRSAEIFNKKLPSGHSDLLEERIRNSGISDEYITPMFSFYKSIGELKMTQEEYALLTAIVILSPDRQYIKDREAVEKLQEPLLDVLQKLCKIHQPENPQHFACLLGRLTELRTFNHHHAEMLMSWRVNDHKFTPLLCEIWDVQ
Method in brief: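 FRET fluorescence after 2 h room-temperature LiveBLAzer loading gives the readout. Prior step: FXR-bla HEK 293T cells, seeded and incubated 5 h, received test compounds plus 50 uM final CDCA for 16 h at 37 °C.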

[4] = qHTS assay to identify small molecule agonists of the farnesoid-X-receptor (FXR) signaling pathway - cell viability counter screen (AID 743218); also: nearly all actives have a fitted effect of over 45% in size
Method in brief: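 Readout: CellTiter-Glo luminescence, 30 min RT, multiplexed after the FXR-bla FRET reading. HEK 293T FXR-UAS-bla cells received compound 5 h post-plating and were incubated 16 h at 37 C.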

[5] = biological target: Bile acid receptor (Homo sapiens) (UniProt Q96RI1); assay: qHTS assay to identify small molecule agonists of the farnesoid-X-receptor (FXR) signaling pathway (AID 743220; active = well fitted activation curve with a large enough effect in the signal ratio in the repeat runs, not every such curve was filed as active; the % refers to the signal ratio)
Method in brief: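 FXR-UAS-bla HEK 293T cells carrying a UAS-driven beta-lactamase reporter were plated for 5 h at 37C/5% CO2, then exposed to DMSO-dissolved Tox21 10K compounds for 16 h at 37C. A LiveBLAzer B/G FRET substrate was loaded for 2 h at room temperature before fluorescence reading.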

[6] = qHTS assay to identify small molecule antagonists of the farnesoid-X-receptor (FXR) signaling pathway - cell viability counter screen (AID 743221; active = well fitted cell-killing curve with a large enough effect in the repeat runs, not every such curve was filed as active; also: nearly all actives have a fitted effect of over 50% in size)
Method in brief: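 Cytotoxicity is taken from ATP luminescence (CellTiter-Glo, 30 min, room temperature) in FXR-bla HEK 293T cells previously incubated 16 h at 37 C with compound and chenodeoxycholic acid at 50 uM final.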

[7] = biological target: Peroxisome proliferator-activated receptor delta (Homo sapiens) (UniProt Q03181); assay: qHTS assay to identify small molecule agonists of the peroxisome proliferator-activated receptor delta (PPARd) signaling pathway (AID 743212; calls by dose curve)
Sequence of Peroxisome proliferator-activated receptor delta (Homo sapiens) (Q03181 whole entry, looked up): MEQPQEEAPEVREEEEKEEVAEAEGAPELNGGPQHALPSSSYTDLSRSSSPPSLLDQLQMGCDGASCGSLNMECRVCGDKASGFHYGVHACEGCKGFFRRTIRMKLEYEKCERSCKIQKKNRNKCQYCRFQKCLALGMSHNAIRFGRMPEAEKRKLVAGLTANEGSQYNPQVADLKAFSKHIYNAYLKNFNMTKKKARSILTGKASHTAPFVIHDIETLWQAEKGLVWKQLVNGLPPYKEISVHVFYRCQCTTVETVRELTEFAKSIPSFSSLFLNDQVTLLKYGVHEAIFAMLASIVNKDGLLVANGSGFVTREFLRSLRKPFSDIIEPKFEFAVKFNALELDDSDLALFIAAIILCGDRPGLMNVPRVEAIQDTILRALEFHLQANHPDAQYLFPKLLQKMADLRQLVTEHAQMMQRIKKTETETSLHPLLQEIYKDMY
Method in brief: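 Read-out: beta-lactamase FRET fluorescence after 2 h room-temperature incubation with LiveBLAzer B/G substrate. Cells were HEK293H carrying a UAS-bla reporter for PPARd, treated at 37 C with DMSO-dissolved compounds.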

[8] = biological target: Peroxisome proliferator-activated receptor delta (Homo sapiens) (UniProt Q03181); assay: qHTS assay to identify small molecule antagonists of the peroxisome proliferator-activated receptor delta (PPARd) signaling pathway (AID 743215; active = well fitted inhibition curve with a large enough effect in the signal ratio in the repeat runs, not every such curve was filed as active; the % refers to the signal ratio;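 also: cells stimulated with agonist L165041 at 300 nM final during compound exposure; series mostly up to about 62 µM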)
Method in brief: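 Fluorescence from cleaved LiveBLAzer B/G FRET substrate (2 h, room temperature) reports PPARd-driven beta-lactamase in HEK293H UAS-bla cells. Cells had been treated 17 h at 37 C with compound plus 300 nM final L165041.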

[9] = biological target: Vitamin D3 receptor (Homo sapiens) (UniProt P11473); assay: qHTS assay to identify small molecule agonists of the vitamin D receptor (VDR) signaling pathway (AID 743222; calls by dose curve)
Sequence of Vitamin D3 receptor (Homo sapiens) (P11473 whole entry, looked up): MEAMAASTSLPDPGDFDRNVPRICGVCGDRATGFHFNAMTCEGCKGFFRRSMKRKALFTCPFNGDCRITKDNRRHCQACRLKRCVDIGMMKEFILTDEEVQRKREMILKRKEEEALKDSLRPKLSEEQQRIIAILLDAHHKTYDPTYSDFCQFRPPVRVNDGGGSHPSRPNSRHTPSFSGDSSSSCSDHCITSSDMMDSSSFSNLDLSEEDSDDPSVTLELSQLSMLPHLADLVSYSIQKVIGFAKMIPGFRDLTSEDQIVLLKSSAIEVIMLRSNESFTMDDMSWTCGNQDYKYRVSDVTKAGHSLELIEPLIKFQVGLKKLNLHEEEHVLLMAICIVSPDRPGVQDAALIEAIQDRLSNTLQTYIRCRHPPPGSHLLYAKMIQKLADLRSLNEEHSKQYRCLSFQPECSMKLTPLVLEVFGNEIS
Method in brief: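 Following 4 h attachment at 37C, VDR-bla cells (2,000 per well) received DMSO-dissolved compounds or controls. After 16 h incubation, LiveBLAzer B/G FRET substrate was added and fluorescence read 2 h later at room temperature.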

[10] = biological target: Vitamin D3 receptor (Homo sapiens) (UniProt P11473); assay: qHTS assay to identify small molecule antagonists of the vitamin D receptor (VDR) signaling pathway (AID 743223; active = well fitted inhibition curve with a large enough effect in the signal ratio in the repeat runs, not every such curve was filed as active; the % refers to the signal ratio)
Method in brief: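 Quantitative HTS in VDR-bla reporter cells stimulated with 1alpha,25-dihydroxyvitamin D3, 3 nM final. Compound exposure 16 h, 37C, 5% CO2. Read-out: beta-lactamase FRET substrate fluorescence, 2 h RT.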

Measured: Potency

OC(c1ccccc1)(c1ccccc1)C1CCNCC1
inactive: [1] | [2] | [3] | [4] | [5] | [6]

[O]=[Cd]
inactive: [1] | [7] | [8] | [4] | [6] | [9]

OCCBr
not listed: [7] | [8]
inactive: all other assays above

COc1cccc(C(=O)NN(C(=O)c2cc(C)cc(C)c2)C(C)(C)C)c1C
inactive: [1] | [7] | [8] | [6] | [9] | [10]

Cc1nc(N)nc(N)n1
inactive: [1] | [7] | [8] | [4] | [9] | [10]

CCOP(=S)(OCC)Oc1ncn(-c2ccccc2)n1
not listed: [4] | [7] | [8]
inactive: all other assays above

Cc1cc(C)nc(Nc2ccccc2)n1
inactive: [1] | [7] | [8] | [4] | [6] | [9]

O=C(CCN1CC1)OCC(CO)(COC(=O)CCN1CC1)COC(=O)CCN1CC1
inactive: [1] | [2] | [3] | [4] | [5]

c1ccc(N2CCNCC2)cc1
not listed: [7] | [8] | [10]
inactive: all other assays above

O=[N+]([O-])c1ccc(CBr)cc1
inactive: [1] | [7] | [4] | [6]

CCC(C)n1c(=O)[nH]c(C)c(Br)c1=O (stereo not given)
not listed: [7] | [8]
inactive: all other assays above

O=C(O)C(Br)CBr (stereo not given)
inactive: [1] | [2] | [8] | [4] | [6]

CCOC(=O)C1(c2ccccc2)CCN(CCc2ccc(N)cc2)CC1
not listed: [2] | [3] | [5]
inactive: all other assays above

CSc1nc(N=[N+]=[N-])nc(NC(C)C)n1
inactive: [1] | [7] | [4] | [6] | [9] | [10]

CN(N=O)C(N)=O
not listed: [7] | [8] | [10]
inactive: all other assays above

O=NN1CCN(N=O)CC1
not listed: [7] | [8]
inactive: all other assays above

CC(C)(C)C(=O)C(Oc1ccc(Cl)cc1)n1cncn1 (stereo not given)
inactive: [1] | [7] | [8] | [4] | [9]

O=S(=O)(O)C(F)(F)C(F)(F)C(F)(F)C(F)(F)C(F)(F)C(F)(F)F
not listed: [3] | [7] | [10]
inactive: all other assays above

COC(=O)C(c1ccccc1)C1CCCCN1 (stereo not given)
not listed: [6] | [7] | [8]
inactive: all other assays above

CCOP(=S)(OCC)SCSc1ccc(Cl)cc1
not listed: [6] | [7] | [10]
inactive: all other assays above

Nc1cnn(-c2ccccc2)c(=O)c1Cl
inactive: [1] | [2] | [8] | [4] | [6] | [9]

ClC(Cl)C(Cl)Cl
inactive: [1] | [2] | [4] | [5]

CCS(=O)(=O)C(C)(C)S(=O)(=O)CC
not listed: [7] | [8]
inactive: all other assays above

COC(C)(C)C
inactive: [1] | [7] | [4] | [6] | [9] | [10]

Cc1cccc(C#N)c1
not listed: [7] | [10]
inactive: all other assays above

Fc1ccc(C2(Cn3cncn3)OC2c2ccccc2Cl)cc1 (stereo not given)
inactive: [1] | [2] | [3] | [4] | [6] | [9]

CCCSP(=O)(OCC)Oc1ccc(Br)cc1Cl (stereo not given)
not listed: [2] | [3] | [4]
inactive: all other assays above

CC(C)(C)NCC(O)c1cc(Cl)c(N)c(Cl)c1 (stereo not given)
not listed: [2] | [8]
inactive: all other assays above

C1CCC(C2CCCCC2)CC1
not listed: [4] | [6] | [7]
inactive: all other assays above

CC(COc1ccc(Oc2ccccc2)cc1)Oc1ccccn1 (stereo not given)
inactive: [1] | [7] | [8] | [5] | [6] | [9]

CN1CCC(N(Cc2ccccc2)c2ccccc2)CC1
inactive: [7] | [8] | [6] | [9] | [10]
active: [1] 26.6 µM
